The values below come from PubChem BioAssay (NCATS).

“And” between values parts separate entries of the source, which are not always exact repeats. Equal values may be shown once. Records with an inconclusive call do not appear. The source made the active and inactive calls. The call rests on the fitted dose curve; in most records, active means well fitted inhibition curve with a large enough effect; inconclusive means small, poorly fitted or top-dose-only effect; inactive means flat fitted curve, though single readings scatter.
On the % scale 0 is the no-effect control and ±100 the full control effect; potency means the concentration at half of the fitted maximal effect.

This assay relates to KB-3-1. As to the kind of experiment: Cytotoxic Profiling of Annotated Libraries Using Quantitative High-Throughput Screening (AID 1296008). Further: nearly all actives have a fitted effect of over 60% in size. Conditions: Five cell lines viability, CellTiter-Glo ATP luminescence, 48-72 h; max response: active compounds read low. In a few lines:
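Compounds were pin-transferred onto cells and incubated 48 or 72 hr at 37 degree Celsius, 95% humidity. CellTiter-Glo was added, plates sat 10 min at room temperature, then ATP-coupled luminescence was imaged as the viability read-out.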
As for `COc1ccc(CNCC(O)COc2ccc3[nH]c(=O)ccc3c2)cc1OC` (stereo not drawn), the max response is 2.61% (inactive). In the case of `O=[N+]([O-])c1ccc(Oc2ccc(N=C=S)cc2)cc1`, the max response was -16.8% (inactive). On the same count and under the same terms, to `CCCC1([C@H](O)C/C=C/[C@H]2[C@H](O)CC(=O)[C@@H]2CCCCCCC(=O)OC)CCC1` belongs -18.2% (inactive); to `CN1CCN(CCCN2c3ccccc3Sc3ccccc32)CC1`, -4.85% (inactive). Same read-out and setting: the result for `C=C[C@]1(C)C[C@@H](OC(=O)CO)[C@]2(C)[C@H](C)CC[C@]3(CCC(=O)[C@H]32)[C@@H](C)[C@@H]1O` reads -28.5% (inactive); that for `CCCC(CCC)C(N)=O`, -11% (inactive); that for `Cc1cc(Nc2ccccc2C(=O)O)ccc1Cl`, -5.19% (inactive). Regarding `NNc1nnc(Cc2ccncc2)c2ccccc12`, the max response was -26.3% (inactive). Same read-out and setting: to `C=C1C(=C/C=C2\CCC[C@]3(C)[C@@H]([C@H](C)CCCC(C)(C)O)CC[C@@H]23)C[C@@H](O)C[C@@H]1O` belongs 4.02% (inactive); to `O=C(O)c1cccc(/C=C2/C[C@@H]3[C@@H](/C=C/[C@@H](O)C4CCCCC4)[C@H](O)C[C@@H]3O2)c1`, -0.588% (inactive); to `CC(CC(c1ccccc1)c1ccccc1)NC(C)(C)C` (stereo not drawn), -0.893% (inactive).

As to `Cc1ccc(C2(O)CCN(CCCC(=O)c3ccc(F)cc3)CC2)cc1`, the max response is -11.9% (inactive). The same measure, in the same setting: to `CCC(CN)CC(C)CCNCC(O)CNCC(C)CC(CC)CN` (stereo not drawn) belongs -5.63% (inactive); to `CO[C@@H]1[C@@H](O[C@@H]2O[C@H](C)[C@@H](O[C@H]3C[C@@](C)(O)[C@@H](OC(=O)CC(C)C)[C@H](C)O3)[C@H](N(C)C)[C@H]2O)[C@@H](CC=O)C[C@@H](C)[C@@H](O)/C=C/C=C/C[C@@H](C)OC(=O)C[C@H]1O`, -0.235% (inactive). On the same count and under the same terms, the result for `Nc1ncnc(Nc2ccc(Cl)cc2)n1` reads -7.22% (inactive); that for `CO[C@H]1[C@@H](O)[C@H](N)[C@@H](O[C@H]2O[C@H]([C@H](C)N)CC[C@H]2N)[C@H](O)[C@@H]1N(C)C(=O)CN`, -19.3% (inactive). Same read-out and setting: to `COc1cc2c(c(OC)c1OC)-c1c(cc3c(c1OC)OCO3)C[C@@H](C)[C@](C)(O)C2` belongs 21.3% (inactive) and -4.33% (inactive). For `CC(=O)OCC(=O)[C@@]1(O)[C@H](C)C[C@H]2[C@@H]3C[C@H](F)C4=CC(=O)C=C[C@]4(C)[C@H]3[C@@H](O)C[C@@]21C`, the max response is 23.1% (inactive). On the same count and under the same terms, to `Cc1ccc(/C(=C\CN2CCCC2)c2cccc(/C=C/C(=O)O)n2)cc1` belongs -13.8% (inactive). Still for that read-out and setting: to `CC(C(=O)O)c1ccc(C2CCCCC2)c2ccccc12` (stereo not drawn) belongs -20.6% (inactive); to `COC[C@H](c1ccc(C(F)(F)F)cc1)N1CCN(C2(C)CCN(C(=O)c3c(C)ncnc3C)CC2)C[C@H]1C`, -20% (inactive); to `O=C(OCCO)c1ccccc1O`, -5.64% (inactive). Same read-out and setting: to `COC(=O)C1=C(C)NC(C)=C(C(=O)O[C@H]2CCN(Cc3ccccc3)C2)[C@H]1c1cccc([N+](=O)[O-])c1` belongs -25.4% (inactive); to `CCOC(=O)COc1ccc2c(=O)cc(-c3ccccc3)oc2c1`, -2% (inactive) and -15.3% (inactive).

As to `CC1(C)S[C@@H]2[C@H](NC(=O)[C@H](N)c3ccccc3)C(=O)N2[C@H]1C(=O)OCOC(=O)[C@@H]1N2C(=O)C[C@H]2S(=O)(=O)C1(C)C`, the max response is -17% (inactive).

For `O=P(O)(O)OC(Cn1cncn1)(Cn1cncn1)c1ccc(F)cc1F`, the max response is -21.6% (inactive). Still for that read-out and setting: to `NCCC(=O)[N-][C@@H](Cc1cnc[nH]1)C(=O)O.[Zn]` belongs -13.6% (inactive). As for `C/C=C1\NC(=O)[C@H]2CSSCC/C=C/[C@H](CC(=O)N[C@H](C(C)C)C(=O)N2)OC(=O)C(C(C)C)NC1=O` (stereo partly drawn), the Potency is 9.2 nM (active). For the molecule `CN[C@@H]1CCc2[nH]c3ccc(C(N)=O)cc3c2C1`, the max response was -3.81% (inactive). Still for that read-out and setting: to `CCCCCCCCCCCCCCCC(=O)OC[C@H](O)[C@H]1OC(=O)C(O)=C1O` belongs -14.1% (inactive); to `O=P(O)(O)C(O)(Cc1cnc2ccccn12)P(=O)(O)O`, -1.58% (inactive). On the same count and under the same terms, to `O=C(Nc1ccc(/C=C/c2ccc(NC(=O)c3cc(S(=O)(=O)O)c4cccnc4c3O)cc2S(=O)(=O)O)c(S(=O)(=O)O)c1)c1cc(S(=O)(=O)O)c2cccnc2c1O` belongs 0.4% (inactive); to `COC1=C(C(=O)O)N2C(=O)[C@@H](NC(=O)[C@H](N)C3=CCC=CC3)[C@H]2SC1`, -6.73% (inactive).
